# Experimental data as given in PubChem BioAssay AID463173 (ICCB-Longwood Screening Facility, Harvard Medical School, 2010).
# About 1,700 (3.3%) of roughly 52,000 compounds were called active. Many of the other results were omitted from the sample, so actives are more common in it than they were. Unmarked numbers belong to inactive results. No stated cut-off is given here; in the data, active means survival mostly below about 52% (no sharp cut-off); inactive means mostly above about 56%.
# Test system: Wild type
# Test: growth inhibition of S. aureus wild type versus tarO mutant, primary screen, teichoic acid synthesis inhibitors, RN4220, OD600 (AID 463173)
# Conditions: S. aureus RN4220 wild type/DeltatarO growth, OD600, 18 h, stronger effect = lower value, screened at 18.75 µg/mL (by protocol)
row,SMILES,survival
1,COc1cc2ccccc2cc1C(=O)Nc1ccc2oc(-c3ccc(Cl)cc3)nc2c1,91%
2,Cc1ccc(C(=O)N2CC3(C)CC2CC(C)(C)C3)cc1 (configuration not stated),110%
3,Cc1ccc(Nc2c3c(nc4nncn24)CCC3)cc1C,76%
4,COc1ccc(CNCCC(c2ccc(C)cc2)c2ccco2)cc1 (configuration not stated),72%
5,COc1ccccc1Cn1cc(C(=O)c2ccccc2)c(=O)c2cc(OC)c(OC)cc21,10% (active)
6,Cc1ccc(C)c(CNC(=O)C2CCN(c3nc4ccccc4nc3C(F)(F)F)CC2)c1,88%
7,COc1ccc(C2C(C(N)=O)=C(C)Nc3nc(CCCO)nn32)c(OC)c1 (configuration not stated),62%
8,CCCCN(C)CCNC(=O)c1cc(-c2ccc(Cl)s2)nc2ccccc12,82%
9,Cc1ccc2c(c1)c1c(c(=O)n(-c3ccccc3C)c(=O)n1CC(=O)NCC1CCCO1)n2C (configuration not stated),66%
10,CCCCOC(=O)c1ccc(Nc2ncnc3c2cnn3-c2cccc(C)c2)cc1,88%
11,CCCCc1nn2c(=O)cc(COC(=O)c3cccc(NC(=O)c4cccc(Cl)c4)c3)nc2s1,85%
12,O=C(Nc1ccc(Cl)cc1C(F)(F)F)c1cc(S(=O)(=O)NCc2ccccc2)ccc1F,134%
13,Cc1ccc(Cn2c(CO)cnc2SCC(=O)NCc2ccccc2Cl)cc1,80%
14,CCCCn1c(CCCN2C(=O)c3ccccc3C2=O)nc2ccccc2c1=O,104%
15,Cn1c(C(=O)NCCc2ccccc2)cc2c(=O)n3ccccc3nc21,80%
16,COc1ccc(C2C=C(c3ccccc3)Nc3nc(NS(=O)(=O)c4ccc(C)cc4)nn32)cc1 (configuration not stated),66%
17,COc1cccc(CNc2ccc3c(c2)ncn3C)c1OC,121%
18,O=C(c1cccn1-c1nnc(N2CCCCC2)s1)N1CCN(c2ccccc2)CC1,-3% (active)
19,Cc1ccc2ccc(C(Nc3ccccn3)c3ccccc3)c(O)c2n1 (configuration not stated),69%
20,O=C(NCCc1ccc(Cl)cc1)c1ccc2c(c1)N(Cc1ccc(Cl)cc1)C(=O)CS2,98%
21,Cc1cccc(-c2noc(CN(C(=O)c3ccccc3Cl)C(C)C)n2)c1,86%
22,CC(=O)N1CCc2cc(S(=O)(=O)NC(CC(C)C)C(=O)NCCc3cccc(C)c3)ccc21 (configuration not stated),76%

row,SMILES,survival
1,O=C(CSc1nc(=O)n(Cc2ccco2)c2c1CCC2)Nc1cccc(F)c1,72%
2,CC(C)CCNC(=O)c1ccc2c(c1)N(Cc1cccc(Cl)c1)C(=O)c1ccccc1S2,70%
3,Nc1ccc(-c2ccc(N)cc2C(F)(F)F)c(C(F)(F)F)c1,117%
4,Cc1cccc(NC(=O)CC2C(=O)OCCN2Cc2ccccc2)c1 (configuration not stated),137%
5,COC(=O)CNC(=O)N1CCN(S(=O)(=O)c2ccc3c(ccn3C)c2)CC1,79%
6,CN(C)c1ccc(C(CNS(=O)(=O)c2ccc(Br)cc2)N2CCCC2)cc1 (configuration not stated),68%
7,CCOc1ccc(-n2c(-c3ccc(Br)cc3)cc3c2CC(C)(C)CC3=O)cc1,8% (active)
8,CCN1CCN(c2cc(C)c3cc(NC(=O)c4ccc(OC)c(OC)c4)ccc3n2)CC1,65%
9,Cc1ccccc1CN1C(=O)c2ccccc2Sc2ccc(C(=O)NC(C)c3ccccc3)cc21 (configuration not stated),81%
10,COc1cccc(CC(=O)Nc2ccc(-c3nc4ccccc4s3)cc2)c1,-3% (active)
11,CCCOc1ccccc1C(=O)N1CCC(c2nc3ccccc3s2)CC1,68%
12,Cc1ccccc1OCCCCn1c(C2CC(=O)N(c3ccccc3Cl)C2)nc2ccccc21 (configuration not stated),59%
13,Cc1nc(-c2ccccc2)sc1-c1ccc(SCC(=O)Nc2ccc(F)cc2F)nn1,30%
14,Cn1c(=O)c2c(nc(NCc3ccccc3)n2Cc2ccccc2)n(C)c1=O,79%
15,COc1ccc(Cn2ccc3nc(C)c(C(=O)Nc4ccc(OC)cc4OC)cc3c2=O)cc1,0% (active)
16,Cc1nc2ccn(Cc3cccs3)c(=O)c2cc1C(=O)NCc1ccc(Br)cc1,82%
17,Cc1ccc(-c2nc(Cn3c(=O)cc(-c4ccccc4)c4c(C)nn(C)c43)c(C)o2)cc1,120%
18,COc1cc(OC)cc(C(=O)Nc2cccc(-c3cn4ccsc4n3)c2)c1,1% (active)
19,CCOC(=O)c1c(NC(=O)c2ccccc2OCC)sc2c1CCC(CC)C2 (configuration not stated),-1% (active)
20,CCC(=O)N1c2ccc(S(=O)(=O)CCC(=O)NCc3cccc(OC)c3)cc2CC1C (configuration not stated),82%
21,CCC1CN(S(=O)(=O)c2cc(-c3cc(C)no3)ccc2OC)c2cc(C)ccc2O1 (configuration not stated),120%
22,CN1C(C(=O)NC(C)(C)C)=CC(c2ccc3c(c2)OCO3)=NS1(=O)=O,84%

row,SMILES,survival
1,Cc1ccc2nc(-c3ccccn3)c(Nc3ccccc3C)n2c1,18% (active)
2,O=C(Nc1cc(Cl)ccc1Cl)c1cc(S(=O)(=O)NCCc2ccccc2)ccc1F,133%
3,CN(c1ccccc1)S(=O)(=O)c1ccc(NC(=O)c2nc(S(C)(=O)=O)ncc2Cl)cc1,2% (active)
4,COc1ccc(C2(CNC(=O)C(=O)Nc3ccc(C)c(Cl)c3)CCCC2)cc1OC,83%
5,Cc1cccc(C(=O)OCc2cc(=O)n3ccsc3n2)c1,71%
6,Cc1ccc(NC(=O)N2CC3CCCN3c3ccccc32)cc1C (configuration not stated),-2% (active)
7,Cc1c(C(=O)Nc2ccc(F)c(F)c2)oc2ccc(S(=O)(=O)N(C)C3CCCCC3)cc12,74%
8,CCN1CCN(c2cc(C)c3cc(NC(=O)/C=C/c4cccc(OC)c4OC)ccc3n2)CC1,83%
9,CCC(=O)N1CCc2cc(Br)cc(S(=O)(=O)N3CCCC(C(=O)Nc4ccc(C(C)C)cc4)C3)c21 (configuration not stated),106%
10,Cc1nn(Cc2ccccc2)c(C)c1CC(=O)O,109%
11,COc1ccc(-c2cc(C(F)(F)F)nc(SCC(=O)N(C)Cc3ccccc3)n2)cc1OC,45%
12,Cc1nc2nc(NCc3ccccc3Cl)[nH]n2c(=O)c1Cc1ccccc1,86%
13,O=C(C1CCCCC1)N(Cc1cccnc1)c1nc2ccc(Cl)cc2s1,72%
14,CCOCCc1nn2c(=O)cc(COC(=O)c3ccc(NC(=O)C(C)(C)C)cc3)nc2s1,77%
15,CC(C)(C)c1ccc(Oc2ccc(NC(=O)CCC(=O)OCC(=O)c3ccccc3)cc2)cc1,86%
16,Cn1c(SCCN2CCCC2)nnc1-c1ccncc1,112%
17,Cc1ccccc1C(=O)Nc1ccccc1-c1nc(-c2ccccc2)no1,95%
18,CCCOc1cccc(C(=O)Nc2ccc(-c3nc4ccccc4s3)c(Cl)c2)c1,65%
19,COC(=O)c1ccc(Cn2nnc3sc4c(c3c2=O)CCCC4)cc1,77%
20,CC1(C(=O)O)CCC(C(=O)N2CCCCC2)C1(C)C (configuration not stated),106%
21,O=C1CC(c2nc3ccccc3n2CCCOc2ccccc2)CN1c1ccc(F)cc1 (configuration not stated),107%
22,CC1CCC(Nc2nc3c(-c4ccc(Cl)cc4)nnn3c3ccccc23)CC1 (configuration not stated),25%

row,SMILES,survival
1,CC(=O)c1cc2c(cc1N/C(=N/S(=O)(=O)c1ccc(C)cc1)c1ccc(Cl)cc1)OCO2,10% (active)
2,O=C(NCCSc1c(-c2ccc(Br)cc2)[nH]c2ccccc12)c1ccc(S(=O)(=O)N2CCOCC2)cc1,84%
3,CCN(Cc1ccccc1)C(=O)Cn1cc(S(=O)(=O)Cc2cccc(Cl)c2)c2ccccc21,75%
4,CCc1ccccc1NS(=O)(=O)c1ccc2[nH]cc(C(=O)NC3CCCC3)c(=O)c2c1,42%
5,O=C1CC(c2nc3ccccc3n2CCCCOc2ccccc2)CN1c1ccccc1Cl (configuration not stated),61%
6,CCC(C(=O)NC1CCCCC1)n1c(SCc2ccccc2F)nc2ccncc21 (configuration not stated),73%
7,CCOc1ccc(N2CC(c3nc4ccccc4n3CCCCOc3ccc(OC)cc3)CC2=O)cc1 (configuration not stated),71%
8,CC(=O)c1ccc(NC(=O)C2CCN(S(=O)(=O)c3ccc4c(c3)CCCN4C(=O)C3CCC3)CC2)cc1,74%
9,O=C(NCCc1ccc(F)cc1)C(=O)NCC(c1ccco1)S(=O)(=O)c1cccs1 (configuration not stated),53%
10,COc1ccccc1CNC(=O)CCC1N=C2c3ccccc3N=C(SCc3cccc(Cl)c3)N2C1=O (configuration not stated),82%
11,COc1ccc(NC(=O)C2CCCN(S(=O)(=O)c3c(C)[nH]c(=O)[nH]c3=O)C2)cc1OC (configuration not stated),130%
12,N#Cc1c(NC(=O)c2cc3nc(-c4ccc(Br)cc4)cc(C(F)(F)F)n3n2)sc2c1CCCC2,0% (active)
13,CCOC(=O)c1cccc(NC(=O)CSc2ncc3c(n2)-c2ccc(Cl)cc2N(Cc2ccccc2)S3(=O)=O)c1,87%
14,CC(=O)Nc1cc(-n2cnnn2)ccc1C,98%
15,COc1ccccc1CNC(=O)c1cnc2sc(N3CCOCC3)nn2c1=O,153%
16,Cc1cccc(C)c1NC(=O)CSc1nc2ncccc2o1,63%
17,Cc1ccccc1COC(=O)c1nn(-c2ccccc2)nc1N,-9% (active)
18,COc1ccccc1N1CCN(c2ncnc3c2cnn3-c2cccc(Cl)c2)CC1,-4% (active)
19,CCOC(=O)C1CCC(CN(Cc2ccc(Cl)cc2)S(=O)(=O)c2cccc(Cl)c2C)CC1 (configuration not stated),82%
20,CCc1c(C)nc2cc(-c3ccccc3)[nH]n2c1=O,106%
21,Cc1cccc(NC(c2cccc(Cl)c2)c2ccc3cccnc3c2O)n1 (configuration not stated),4% (active)
